From PubChem BioAssay
aSyn 5UTR act – Activators via SNCA 5'UTR binding, MLPCN. 7.1% of 300,000 active. alpha-synuclein 5'UTR reporter, activators screen. AID 1814, 2009. activity score, % (tested at 7.5 µM), hits read low; in the data active = activity score below about -60%
* marks the source's active call; other numbers are inactive results. Only a sample is shown.

SMILES	aSyn 5UTR act
CCOc1nc(C)ccc1-c1noc(-c2cccnc2)n1	-85*
CCOC(=S)NC(=O)c1sc2ccccc2c1Cl	-84*
COC(=O)C(Cc1ccc(OC(=O)c2ccccc2C)cc1)N1Cc2ccccc2C1=O (stereo not drawn)	-142*
OC1CCN(C(=S)Nc2ccc(Nc3ccccc3)cc2)CC1	-116*
CCCc1nn(C)c(C(=O)Nc2ccc(C)c(C)c2)c1Cl	-102*
c1ccc(-c2ccc(SCc3cccnc3)nn2)nc1	-75*
O=C(Nc1cccnc1)c1cc2cc(Br)ccc2o1	-116*
C=CCOc1ccc2nc(NC(=O)OC)[nH]c2c1	66
O=C(Nc1cccc(F)c1)Nc1ccc2c(c1)CCC2	-160*
COc1ccc(Nc2nc(CC(C)=O)ns2)cc1	-109*
O=C(COn1nnc2ccccc21)NCC1CCCCC1	-78*
O=C(Nc1ccc(F)cc1F)Nc1csc2ccccc12	-67*
CC(=O)c1c(C)[nH]c(C(=O)CSc2nnc3ccccn23)c1C	-85*
O=C(Nc1ccc2c(c1)OCO2)c1cnccn1	-106*
Cc1cc(O)c(C(=O)Cc2csc(C)n2)c(O)c1	-132*
Cc1cc(C)cc(N=c2c([N+](=O)[O-])nn(-c3cccc(Cl)c3)n2O)c1	-66*
O=C(Cn1cc(SCc2ccc(Cl)cc2)c2ccccc21)N1CCOCC1	-90*
CCC(=O)NC(/C=C/c1ccccc1)c1cc([N+](=O)[O-])c2cccnc2c1O (stereo not drawn)	-94*
CCCc1ccc(OC(=O)c2ccc(O)cc2Cl)cc1	-63*
CC(=O)Nc1ccc(N/C=C/C(=O)c2ccco2)cc1	-323*
CCN1CCc2c(sc(NC(=O)C3COc4ccccc4O3)c2C(N)=O)C1 (stereo not drawn)	-96*
CC(=O)Nc1ccc(Nc2nc(-c3cc4ccccc4oc3=O)cs2)cc1	-449*
CC(C)(C)c1csc(CS(=O)(=O)c2ccccn2)n1	-63*
O=C(Nc1ccc(Nc2ccccc2)cc1)c1cccc(F)c1	-265*
COc1ccc(C(=O)/C(=C\c2sccc2C)c2nc3ccccc3o2)cc1	-68*
SMILES	aSyn 5UTR act
Cc1ccc(NC(=O)c2ccc(Cl)cc2Cl)cc1O	-170*
c1ccc2[nH]c(SCC3CCCCO3)nc2c1 (stereo not drawn)	-76*
Cc1ccc(-n2nnc(-c3ccnc4ccccc34)n2)cc1	-191*
O=C(COC(=O)c1ccccc1-n1cnnn1)c1ccc(F)cc1	-145*
Oc1ccc(-c2csc(NCc3ccco3)n2)cc1	-177*
CCCNC(=O)c1ccc(N2CCC3(CC2)CC(c2ccccc2)=NO3)c(NC(=O)c2ccccc2)c1	59
COC(=O)c1sc2nc3c(cc2c1N)CCCC3	-143*
Cc1ccc(-n2nc3ccc(NC(=O)c4ccco4)cc3n2)cc1	-83*
CSc1ccc(C(=O)N2CCc3ccc(NC(=O)c4ccccn4)cc3C2)cc1	-73*
Cc1ccc(NC(=O)c2nsc(Cl)c2Cl)cc1	-113*
O=C(O)COn1c(-c2ccc(Cl)cc2)nc2ccc(Cl)cc21	-123*
N/C(=N\OC(=O)c1cccc(Cl)c1)c1ccncc1	-87*
COc1nc(C)ccc1-c1noc(-c2cccnc2)n1	-106*
COc1cccc2sc3ccc(C#Cc4ccc(N)cc4)cc3c(=O)c12	-111*
Cc1nc2ccc(NC(=O)c3ccccc3)cc2s1	-106*
Cn1cc(Cl)c(C(=O)OCC(=O)Nc2nc(-c3ccc(Br)cc3)cs2)n1	-110*
CN(c1ccccc1)S(=O)(=O)c1cccc(NC(=O)c2cc3ccccc3oc2=O)c1	-106*
CCCOc1ccc(C(=O)NNC(=S)NC(=O)c2ccccc2)cc1	80
C[C@H](NC(N)=O)C(=O)Nc1ccc(OCc2ccccc2)cc1	-92*
ON=C1c2cc(OCCN3CCCCC3)ccc2-c2ccc(OCCN3CCCCC3)cc21	-189*
CCCn1c(C2CCCN2c2nc(-c3cccc(Br)c3)cs2)nc2ccccc21 (stereo not drawn)	-93*
CN(C)c1ccc(-n2cc3c(=O)n(C)c(=O)n(C)c3c2)cc1	-198*
O=C(O)c1cc(N/N=C/c2c(O)ccc3ccccc23)ccc1Cl	-66*
COc1ccc(C(=O)Nc2ccc3ccccc3n2)cc1OC	-139*
COC(=O)[C@H](Cc1ccccc1)NC(=O)c1cc(COc2c(F)cccc2F)on1	-85*
SMILES	aSyn 5UTR act
c1ccc(-c2nnc(-c3ccncc3)nc2-c2ccccc2)cc1	-105*
COC(=O)c1cccc(NC(=O)c2cc3sccc3n2C)c1	-76*
CCN(CC)c1ccc(C(=O)OCc2cc(=O)oc3cc(O)ccc23)cc1	117
O=C(N/N=C1\CCCc2ccccc21)c1ccccc1Cl	-132*
O=c1[nH]c(-c2ccccc2)nc2sc(-c3ccccc3)cc12	-235*
CCOc1ccc(S(=O)(=O)N/N=C2/CC(c3ccccc3)Oc3ccccc32)cc1 (stereo not drawn)	-66*
O=C(Nc1cccnc1Cl)c1ccc2c(Cl)c3c(nc2c1)CCC3	-71*
N#CC(c1ccc(Cl)cc1)c1ccc2c(C(F)(F)F)cc(C(F)(F)F)nc2n1 (stereo not drawn)	112
Cc1ccccc1C(=O)N1CCN(c2ccc(NC(=O)c3ccc4c(c3)OCO4)cc2)CC1	48
O/N=C/c1ccn(-c2ccc(Br)cc2)c1	-84*
COc1ccccc1Oc1ccc(-c2cnc3ccccc3n2)cc1[N+](=O)[O-]	-74*
CC(/C=C/c1ccccc1F)=N\NC(=O)c1cccc(F)c1	-139*
COc1ccc(C2CC(c3cccs3)=NN2S(C)(=O)=O)cc1 (stereo not drawn)	-85*
CCOC(=O)CNC(=O)c1sc(NC(=O)c2cccc(F)c2)nc1C	-98*
COC(=O)c1ccc2nc(NC(=O)C3CCCCC3)sc2c1	-105*
COc1ccc(CCCC(=O)Nc2ccccc2F)cc1	-118*
COc1cccc2sc3ccc(C#CC4(O)CCCCC4)cc3c(=O)c12	-191*
C=CCNC(=S)Nc1c(C(=O)OC)[nH]c2cc(OC)ccc12	-91*
CCn1cc(C(=O)NC(=S)Nc2ccccc2[N+](=O)[O-])cn1	-94*
O=C(Nc1ccc(-c2nc3cc(Cl)ccc3o2)cc1)C1CCCO1 (stereo not drawn)	-81*
Cc1cn(-c2ccc(Br)cc2)[nH]c1=O	-79*
CCCn1nnc(NC(=O)c2ccc(Cl)cc2Cl)n1	-115*
Clc1ccc(/C=N/Nc2nc(Cl)nc3ccccc23)cc1	-172*
Cc1cccc(-c2noc(CN(C)C(=O)c3ccco3)n2)c1	-65*
Cc1ccc(-c2nc3ccc(Cl)cc3n2OC(C)C(=O)O)cc1 (stereo not drawn)	-127*
SMILES	aSyn 5UTR act
COc1ccc(Cl)cc1C(=O)O/N=C(\N)c1ccc(Cl)cc1	-267*
Clc1ncnc2c1oc1ccccc12	-62*
COc1ccc2c(n1)Sc1nc3ccccc3nc1N2	-136*
O=C(CCl)Nc1cccc(S(=O)(=O)N2CCCCCC2)c1	-92*
CCN(CC)S(=O)(=O)c1cccc(NC(=O)c2cc3ccccc3o2)c1	-126*
CC(=O)Nc1ccc(C#Cc2ccc(NC(C)=O)cc2)cc1	74
COc1cccc(C(=O)Nc2ccc(N3CCN(C(=O)c4cccs4)CC3)cc2)c1	-162*
Cc1cc2nc(-c3ccc(SCC(=O)Nc4ccc5c(c4)OCCO5)nc3)[nH]c2cc1C	-207*
O=C(NC(=O)c1csnn1)Nc1ccccc1Cl	-103*
O=C(c1cc(-c2ccncc2)nc2c(Cl)cccc12)N1CCN(c2ccccc2F)CC1	99
COC(=O)c1cnn(-c2cc(Oc3ccccc3)ncn2)c1N	-127*
Clc1ccc(Oc2cnc3ccccc3n2)cc1	-80*
Cc1cccc(Nc2ccc(NCc3ccccc3)nn2)c1	-110*
O=C(NCCC1=CCCCC1)c1ccc(CN2CCOCC2)cc1	-73*
COc1ccc(-n2cc3ccc([N+](=O)[O-])cc3n2)cc1	-91*
Cc1cnc(NC(=O)COc2ccccc2Cl)s1	82
O=C(NCc1cccnc1)/C(=C/c1ccc(-c2ccc(Cl)cc2)o1)S(=O)(=O)c1ccccc1	-79*
S=C(NCc1ccco1)Nc1ccc(Cl)cc1Cl	-108*
